SSB-PriA inh: K. pneumoniae PriA-SSBct interaction inhibition. AlphaScreen SSBct-PriA binding, biotinylated peptide. inhibition, % at 33 µM. hit rate 0.6% among 430,000; in the data active = inhibition mostly above about 37%, no sharp cut-off; inactive = mostly below about 20%;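 also: plate controls were negative control peptide for no effect and reference peptide for full effect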
Anthrax LF inh2: blocks Bacillus anthracis lethal factor protease; AID 588501; multiplex microsphere protease cleavage assay, LF; inhibition, % at 10 µM; hit rate 0.12% among 360,000; P15917; also: plate controls were buffer without enzyme for full effect and enzyme alone for no effect
Target sequence (P15917 whole entry, looked up): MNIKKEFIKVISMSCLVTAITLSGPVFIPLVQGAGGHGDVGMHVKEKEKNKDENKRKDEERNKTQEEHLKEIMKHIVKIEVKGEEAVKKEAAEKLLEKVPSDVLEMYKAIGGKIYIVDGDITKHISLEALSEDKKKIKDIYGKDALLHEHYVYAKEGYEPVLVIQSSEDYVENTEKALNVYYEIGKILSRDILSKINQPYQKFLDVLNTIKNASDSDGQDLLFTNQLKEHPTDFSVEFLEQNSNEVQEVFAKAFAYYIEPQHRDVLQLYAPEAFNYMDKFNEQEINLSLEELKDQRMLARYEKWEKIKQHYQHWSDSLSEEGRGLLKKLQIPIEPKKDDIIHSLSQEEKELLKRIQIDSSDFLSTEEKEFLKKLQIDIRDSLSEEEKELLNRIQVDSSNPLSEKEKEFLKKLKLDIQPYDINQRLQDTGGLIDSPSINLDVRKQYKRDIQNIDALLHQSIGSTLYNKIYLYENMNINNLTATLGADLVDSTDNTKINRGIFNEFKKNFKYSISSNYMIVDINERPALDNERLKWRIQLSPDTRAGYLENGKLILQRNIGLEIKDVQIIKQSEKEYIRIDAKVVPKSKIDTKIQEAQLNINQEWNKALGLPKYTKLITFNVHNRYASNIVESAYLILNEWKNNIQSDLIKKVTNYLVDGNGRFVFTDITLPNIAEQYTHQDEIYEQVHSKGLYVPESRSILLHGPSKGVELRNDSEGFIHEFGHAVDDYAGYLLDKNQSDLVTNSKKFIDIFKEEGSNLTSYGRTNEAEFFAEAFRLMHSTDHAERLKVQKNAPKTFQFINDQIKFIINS
Bead autofluor: counter-screen for toxin protease inhibitors: compound fluorescence; compound autofluorescence counterscreen, microsphere flow cytometry; active compounds read high; fluorescence intensity (concentration not given with the values); hit rate 3.1% among 360,000; AID 624483; in the data active = fluorescence intensity above about 16000; inconclusive = no clear call, values can overlap the other calls
BoNT A protease: inhibitors of Botulinum neurotoxin A light chain protease; hit rate 0.17% among 360,000; multiplex microsphere protease substrate cleavage, flow cytometry; inhibition, % at 10 µM; also: plate controls were buffer without enzyme for full effect and enzyme alone for no effect
BoNT-F LC inh: BoNT F light chain protease inhibition; Multiplex microsphere protease cleavage assay, flow cytometry; inhibition, % at 10 µM; hit rate 0.22% among 360,000; AID 588497; in the data active = inhibition above about 35%, passing the limit was not always enough; inconclusive = no clear call, values can overlap the other calls; also: plate controls were buffer without enzyme for full effect and enzyme alone for no effect
* hit, by the source's call; ? = inconclusive; nt = no result given. Shown are actives, neighbours in structure and some others; about 3.1% of the full set was active somewhere. Rule as the data show it, unless noted: active = inhibition above about 30%; inconclusive = no clear call, values can overlap the other calls; inactive = below that.

SMILES	SSB-PriA inh	Anthrax LF inh2	Bead autofluor	BoNT A protease	BoNT-F LC inh
O=C(Nc1ccc(-c2cn3ccsc3n2)cc1)c1ccc(-n2cncn2)nn1	-24	nt	nt	nt	nt
O=S(=O)(Cc1cc(Sc2ccc(Cl)cc2)nc(-c2ccccc2)n1)c1ccccc1	-16	0	2320	-1	-9
CSc1ccc(S(=O)(=O)NCc2ccccc2)cc1	0	0	22207*	1	2
O=C(O)C1CC=CCC1C(=O)N1CCN(c2nc(-c3ccccc3)c3ccccc3n2)CC1 (stereo not given)	-13	0	2600	4	-10
COc1ccc(CC(=O)N2CCNC2=O)cc1	8	-2	19689*	2	2
O=C1/C(=C\c2cccs2)N=C(c2cccs2)N1Nc1ccccc1	0	50*	5432	68*	40*
Cc1nn(-c2ccc(Nc3ccc(NC(=O)c4cccs4)cc3)nn2)c(C)c1C	10	nt	nt	nt	nt
Cc1cc(C)cc(OCC(=O)Nc2nc(-c3ccccn3)cs2)c1	-7	nt	nt	nt	nt
O=C(CN1C(=O)C(=O)c2ccccc21)c1ccccc1	0	18	2901	3	5
COc1cccc(C2CC(c3ccccc3)Nc3ncnn32)c1 (stereo not given)	-4	0	22399*	0	0
COCCNC(=O)C(=O)NCC1CCN(C(=O)c2ccncc2)CC1	-15	nt	nt	nt	nt
S=C(Nc1ccc2nc(-c3ccccn3)c(-c3ccccn3)nc2c1)N1CCCCCC1	1	10	2061	20	5
O=C(OCCN1C(=O)c2cccc3c(N4CCOCC4)ccc(c23)C1=O)c1cccc(Cl)c1	-19	nt	nt	nt	nt
O=C(NCCCn1ccnc1)C(=O)NCc1ccccc1Cl	85*	nt	nt	nt	nt
COc1ccccc1NC(=O)c1ccc(-c2cc(C(F)(F)F)ccc2Cl)o1	-11	nt	nt	nt	nt
O=c1ccc(-c2nc(-c3ccc(Cl)cc3)no2)cn1Cc1ccc2c(c1)OCO2	2	nt	nt	nt	nt
CCC(c1nnnn1C(C)(C)CC)N(CCCN1CCOCC1)Cc1cc2cccc(C)c2[nH]c1=O (stereo not given)	-7	-2	11071	0	4
O=C(CCc1nc(-c2ccccc2)no1)NCCc1ccccc1	-31	-10	22301*	3	2
CC(NC(=O)/C(C#N)=C1\N=C(NC(=O)c2cccs2)c2ccccc21)c1ccccc1 (stereo not given)	1	15	6060	30*	9
Cc1c(C(C)(C)C)c(C=S)n2ccccc12	6	-6	21631*	?	-8
CC(C)NC(=O)CSc1nc2ccccc2n1-c1ccccc1	1	1	22704*	0	-2
Cc1cccc(NC(=O)Cn2c(=O)n3nc(CCn4nc(C)cc4C)nc3c3ccccc32)c1	-5	-2	21276*	6	4
CN(C)c1nc(N)nc(CSc2nnnn2-c2ccc(F)cc2)n1	-1	1	23095*	0	2
N#Cc1ccc(-c2csc(NC(=O)c3cccc(Br)c3)n2)cc1	1	nt	nt	nt	nt
O=C(NCCc1ccccc1)c1noc2c1CCCCC2	-17	0	19823*	3	0
SMILES	SSB-PriA inh	Anthrax LF inh2	Bead autofluor	BoNT A protease	BoNT-F LC inh
CCOc1ccc(NCC(=O)Nc2ccc(Cl)cc2C)cc1	-8	-11	19405*	1	-21
Cc1cc(OC2CCN(S(=O)(=O)c3ccccc3Br)CC2)cc(=O)n1C	-8	nt	nt	nt	nt
CCC(C)Sc1cc(-c2nc3cc(C)ccn3c2NC2CCCCC2)ccc1OC (stereo not given)	23	-12	23753*	-4	2
Cc1ccccc1C=Nn1c(-c2ccccn2)n[nH]c1=S	59*	nt	nt	nt	nt
CCCCC(=O)Nc1cccc2c1C(=O)N(C)C2=O	-16	nt	nt	nt	nt
Fc1ccc(CNCc2cn3c(-c4ccc(Br)cc4)nnc3s2)cc1	9	nt	nt	nt	nt
Cc1cc(C(=O)N/N=C/c2ccco2)n[nH]1	nt	-2	1988	0	-3
COc1ccc(OC)c(NC(=O)CSc2nnc(Cc3cccn3C)n2CCc2ccccc2)c1	33	-8	8178	-2	-5
COC(=O)c1sc2ccccc2c1NC(=O)c1cc2cccc(OC)c2o1	-16	nt	nt	nt	nt
CCNc1sc(C(=O)c2cccs2)c(N)c1-c1nc2ccccc2s1	55*	-4	2901	3	-20
CNC(=O)/C=C/c1cccc(C(F)(F)F)c1	-4	2	2221	4	40*
Cc1ccc(C)n1Cc1ccc(C(=O)O)cc1	-4	-2	24761*	-4	3
CCc1ccccc1NC(=O)CN1CCC(NC(=O)COC)CC1	2	-8	23013*	?	-1
Fc1cccc(C[n+]2csc3ccccc32)c1	6	-3	17119*	-3	-9
O=C(Nc1nc(-c2ccccn2)cs1)c1ccc(Cl)cc1[N+](=O)[O-]	110*	nt	nt	nt	nt
O=C1c2cccc3c(N4CCCCC4)ccc(c23)C(=O)N1CCO	-46	2	3264	5	16
O=S(=O)(NCCN1CCN(c2ccccc2)CC1)c1cc(Cl)ccc1Cl	4	nt	nt	nt	nt
COc1cc(OC)cc(C(=O)Nc2nc(-c3ccc4c(c3)OCO4)cs2)c1	10	nt	nt	nt	nt
O=C(COc1ccc(Cl)cc1Cl)NC(=O)N1CCOCC1	-7	0	16969*	-2	-1
CC(C)c1nccn1CC1CCN(C(=O)CSC2CCCC2)CC1	-10	nt	nt	nt	nt
CC1=NN(C(=O)c2cccc(Cn3nc(C)c([N+](=O)[O-])c3C)c2)C(O)(C(F)(F)F)C1 (stereo not given)	-9	0	24994*	-4	-7
Cn1c(SCc2ccc(Cl)cc2)nc(C(F)(F)F)cc1=O	-16	-4	20153*	-2	-6
O=C1CC(CNS(=O)(=O)c2ccccc2C(F)(F)F)CN1c1ccc(Cl)cc1 (stereo not given)	-6	nt	nt	nt	nt
CCc1ccc2c(c1)C(c1ccc(N3CCOCC3)cc1)=NNC(c1ccncc1)=N2	14	3	4664	-1	-5
Cc1ccc(-n2cnc3cc(NCc4cccs4)ccc32)cc1	-12	?	?	0	-15
SMILES	SSB-PriA inh	Anthrax LF inh2	Bead autofluor	BoNT A protease	BoNT-F LC inh
Cc1ccc(N(C)C(=O)N2CCN(S(=O)(=O)c3ccc(C)c(C)c3)CC2)cc1	1	-1	24506*	-6	-9
CC(=O)Nc1cccn(Cc2c(Cl)cccc2Cl)c1=O	-10	-3	2775	-1	-6
N#Cc1nc(-c2ccc(OCc3ccc(Cl)cc3)cc2)oc1N1CCC(C(N)=O)CC1	-4	-5	5242	0	-3
COc1ccc(NC(=O)CN(Cc2ccccc2)S(C)(=O)=O)cc1	-9	0	23289*	2	0
O=S(=O)(c1ccc(N2CCCC2)cc1)C(F)(F)F	-19	-1	16476*	1	1
O=C(C1=C(Nc2ccccc2)c2ccccc2S(=O)(=O)N1)c1ccccc1	42*	-2	2517	-1	-3
Cc1oc(-c2ccccc2)nc1CSc1ccc(-c2ccccc2Cl)nn1	2	nt	nt	nt	nt
CCOc1ccc(C2=Nc3ccc(Br)cc3C(c3ccc(N4CCOCC4)cc3)=NN2)cc1	6	-1	2161	0	-6
O=C(CSc1nccn1Cc1ccccc1)Nc1ccc(F)cc1F	20	nt	nt	nt	nt
Cc1ccc(SCC(=O)Nc2sc(C)c(C)c2C(N)=O)cc1	-2	nt	nt	nt	nt
